Screen size: about 44,000 compounds; about 30 (0.07%) were called active. Another 1% or so got no clear call; they are omitted. Only a selection was taken, and actives are over-represented in it overall. Values without a mark were called inactive. Rule as the data show it: active = inhibition above about 54% (passing the limit was not always enough); inconclusive = no clear call, values can overlap the other calls.

For the test, the target named is Histone-lysine N-methyltransferase NSD2 (Homo sapiens) (UniProt O96028). In words: inhibitors of human NSD2, primary screen, biochemical, plate reader, single point (AID 624260).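 Also: inhibitors reduce the monomethyl H3K36 fluorescence signal.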 To be noted: NSD2-SET H3K36me1 DELFIA fluorescence, at 12.5 µM, stronger effect = higher value.
Chain of Histone-lysine N-methyltransferase NSD2 (Homo sapiens) (O96028 whole entry, looked up): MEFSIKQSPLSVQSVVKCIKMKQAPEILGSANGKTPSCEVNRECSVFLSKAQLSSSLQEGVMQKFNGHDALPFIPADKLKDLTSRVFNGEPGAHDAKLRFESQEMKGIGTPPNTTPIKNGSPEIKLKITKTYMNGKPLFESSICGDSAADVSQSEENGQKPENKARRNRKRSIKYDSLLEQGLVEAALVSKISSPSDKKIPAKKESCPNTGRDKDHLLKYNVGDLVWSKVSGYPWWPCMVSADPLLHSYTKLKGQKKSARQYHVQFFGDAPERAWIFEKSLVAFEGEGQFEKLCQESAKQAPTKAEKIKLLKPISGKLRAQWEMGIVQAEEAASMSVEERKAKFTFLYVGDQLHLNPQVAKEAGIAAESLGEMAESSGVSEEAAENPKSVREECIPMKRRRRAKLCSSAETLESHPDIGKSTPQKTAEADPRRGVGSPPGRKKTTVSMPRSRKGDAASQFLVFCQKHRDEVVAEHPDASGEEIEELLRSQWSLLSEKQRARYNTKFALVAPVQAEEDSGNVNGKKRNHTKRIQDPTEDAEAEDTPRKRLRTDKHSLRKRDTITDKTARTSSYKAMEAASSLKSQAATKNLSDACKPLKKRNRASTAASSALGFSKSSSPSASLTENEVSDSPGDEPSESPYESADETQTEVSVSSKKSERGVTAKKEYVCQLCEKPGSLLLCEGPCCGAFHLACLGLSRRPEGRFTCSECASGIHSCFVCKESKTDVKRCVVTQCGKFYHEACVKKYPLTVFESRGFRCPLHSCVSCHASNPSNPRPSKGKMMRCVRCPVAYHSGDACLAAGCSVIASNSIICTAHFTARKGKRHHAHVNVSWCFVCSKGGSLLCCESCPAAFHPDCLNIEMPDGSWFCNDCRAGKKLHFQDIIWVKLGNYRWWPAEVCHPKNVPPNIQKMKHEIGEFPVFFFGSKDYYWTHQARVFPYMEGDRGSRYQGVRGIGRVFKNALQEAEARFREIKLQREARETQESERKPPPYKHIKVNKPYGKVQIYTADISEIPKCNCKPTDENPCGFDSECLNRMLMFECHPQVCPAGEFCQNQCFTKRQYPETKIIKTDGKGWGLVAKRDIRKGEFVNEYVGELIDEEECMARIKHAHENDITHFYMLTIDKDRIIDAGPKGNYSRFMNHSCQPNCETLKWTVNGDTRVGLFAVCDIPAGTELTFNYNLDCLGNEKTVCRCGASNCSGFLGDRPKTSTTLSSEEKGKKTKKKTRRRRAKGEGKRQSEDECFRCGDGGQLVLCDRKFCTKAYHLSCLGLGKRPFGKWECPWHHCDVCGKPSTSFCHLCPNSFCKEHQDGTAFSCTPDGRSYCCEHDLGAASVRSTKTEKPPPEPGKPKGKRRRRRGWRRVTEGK
As a reminder, the inhibition is the change of the read-out against control, counted positive when it falls. For the molecule `CCCNC(=O)N(C)C[C@H]1Oc2ncc(C#Cc3ccncc3)cc2C(=O)N([C@@H](C)CO)C[C@@H]1C`, the inhibition was 4.58%.

With `CC(C)CC#Cc1ccc2c(c1)O[C@H](CN(C)C(=O)c1cccnc1)[C@@H](C)CN([C@H](C)CO)S2(=O)=O`, the inhibition is 0.112%.

As to `C[C@@H]1CN([C@@H](C)CO)C(=O)Cc2cc(NS(C)(=O)=O)ccc2O[C@H]1CN(C)S(=O)(=O)c1ccc(F)cc1`, the inhibition was 5.39%.

Consider `C[C@@H]1CN([C@@H](C)CO)S(=O)(=O)c2ccc(-c3cccc(C(=O)N(C)C)c3)cc2O[C@@H]1CN(C)C`, for which the inhibition was 1.16%.

For the molecule `COc1ccccc1S(=O)(=O)N(C)C[C@H]1Oc2cc(C#CCC3CCCC3)ccc2S(=O)(=O)N([C@@H](C)CO)C[C@H]1C`, the inhibition was -4.13%.

Consider `C[C@H]1CN([C@@H](C)CO)C(=O)c2cc(-c3ccncc3)cnc2O[C@@H]1CN(C)C(=O)c1cccc(F)c1`, for which the inhibition was -0.363%.

As for `C[C@@H]1CN([C@@H](C)CO)S(=O)(=O)c2ccc(C#Cc3ccccc3F)cc2O[C@H]1CN(C)C(=O)c1ccc2c(c1)OCO2`, the inhibition is -0.635%.

Regarding `CC(C)CC#Cc1cnc2c(c1)C(=O)N([C@@H](C)CO)C[C@H](C)[C@@H](CN(C)S(=O)(=O)c1cn(C)cn1)O2`, the inhibition was 2.14%.

With `O=C(C[C@@H]1C[C@@H]2c3cc(NC(=O)C4CCOCC4)ccc3O[C@@H]2[C@@H](CO)O1)NC1CCCCC1`, the inhibition is 0.0335%.

For the molecule `CC(=O)N(C)C[C@H]1Oc2ncc(C#CC3(O)CCCC3)cc2C(=O)N([C@@H](C)CO)C[C@@H]1C`, the inhibition was 4.16%.

As to `C[C@@H]1CN([C@@H](C)CO)S(=O)(=O)c2ccc(Br)cc2O[C@@H]1CN(C)C(=O)C1CCCCC1`, the inhibition is -6.34%.

Turning to `C[C@@H](NC(=O)C[C@H]1C[C@@H]2c3cc(NC(=O)C4CCC4)ccc3O[C@@H]2[C@@H](CO)O1)c1ccccc1`, the inhibition was -3.13%.

In the case of `C[C@H](CO)N1C[C@H](C)[C@@H](CN(C)C)Oc2cc(C#Cc3ccccc3)ccc2S1(=O)=O`, the inhibition was -6.31%.

As to `C[C@H](CO)N1C[C@H](C)[C@@H](CN(C)C(=O)C2CCCCC2)Oc2cc(C3=CCCC3)ccc2S1(=O)=O`, the inhibition was -2.1%.

As to `CN(C)C(=O)C[C@@H]1C[C@@H]2c3cc(NC(=O)C4CCOCC4)ccc3O[C@@H]2[C@@H](CO)O1`, the inhibition is -0.279%.

Take `C[C@H](CO)N1C[C@H](C)[C@@H](CN(C)S(=O)(=O)c2cccc(F)c2)Oc2ncc(-c3cccc(F)c3)cc2C1=O`: the inhibition is -2.04%.

`C[C@@H]1CN([C@@H](C)CO)C(=O)c2c(c3ccccc3n2C)-c2ccccc2CO[C@@H]1CN(C)S(=O)(=O)c1ccc(F)cc1`: the inhibition was -1.17%.

`Cc1ccc(-c2ccc3c(c2)O[C@H](CN(C)C(=O)Nc2ccccc2)[C@@H](C)CN([C@@H](C)CO)S3(=O)=O)cc1`: the inhibition was -6.18%.

With `COc1ccccc1CNC(=O)C[C@@H]1C[C@@H]2c3cc(NC(=O)C4CCOCC4)ccc3O[C@@H]2[C@@H](CO)O1`, the inhibition was -2.77%.

For the molecule `COc1cccc(-c2cnc3c(c2)C(=O)N([C@@H](C)CO)C[C@@H](C)[C@H](CN(C)C(=O)CN(C)C)O3)c1`, the inhibition is 8.01%.

For the molecule `COc1ccc(C#Cc2cnc3c(c2)C(=O)N([C@H](C)CO)C[C@H](C)[C@H](CN(C)C(=O)CC2CC2)O3)cc1`, the inhibition is -0.614%.

For `COCC(=O)N(C)C[C@@H]1Oc2cc(C3=CCCC3)ccc2S(=O)(=O)N([C@@H](C)CO)C[C@H]1C`, the inhibition was -2.03%.

`CC(=O)N(C)C[C@@H]1Oc2cc(-c3cccc(F)c3)ccc2S(=O)(=O)N([C@H](C)CO)C[C@H]1C`: the inhibition is -1.69%.

Take `CCCC#Cc1cnc2c(c1)C(=O)N([C@H](C)CO)C[C@@H](C)[C@@H](CN(C)C(=O)C1CCOCC1)O2`: the inhibition was 11.1%.

On to `C[C@H](CO)N1C[C@H](C)[C@@H](CN(C)C(=O)Nc2ccc3c(c2)OCO3)Oc2ccc(NS(=O)(=O)c3ccc(Cl)cc3)cc2CC1=O`, for which the inhibition is 1.14%.

Consider `Cc1noc(C)c1NC(=O)Nc1ccc2c(c1)CC(=O)N([C@@H](C)CO)C[C@@H](C)[C@H](CN(C)Cc1ccc(Oc3ccccc3)cc1)O2`, for which the inhibition is -7.73%.

Turning to `O=C(C[C@H]1C[C@H]2c3cc(NC(=O)Nc4ccc(F)cc4)ccc3O[C@H]2[C@H](CO)O1)NCC1CC1`, the inhibition was 5.06%.

Consider `C[C@@H]1CN([C@@H](C)CO)C(=O)Cc2cc(NC(=O)Nc3ccc(C(F)(F)F)cc3)ccc2O[C@H]1CN(C)C(=O)Nc1ccc(F)cc1`, for which the inhibition is -13.8%.

With `O=C(C[C@@H]1C[C@H]2c3cc(NS(=O)(=O)c4ccc(F)cc4)ccc3O[C@H]2[C@H](CO)O1)NCCc1ccccc1`, the inhibition is 4.07%.

Regarding `C[C@@H]1CN([C@@H](C)CO)S(=O)(=O)c2ccc(C#C[C@@H](C)O)cc2O[C@@H]1CN(C)CC1CC1`, the inhibition is 4.62%.

In the case of `Cc1cc(C)c(/C=C2\C(=O)Nc3ccccc32)[nH]1`, the inhibition was -2.13%.

Consider `C[C@H](CO)N1C[C@H](C)[C@@H](CN(C)CC2CC2)Oc2ccc(NC(=O)CCCN(C)C)cc2CC1=O`, for which the inhibition is 3.07%.

Turning to `O=C(C[C@H]1CC[C@@H](NC(=O)Nc2ccc(F)cc2)[C@H](CO)O1)NCc1cccc(F)c1`, the inhibition is 9.13%.

Take `Cc1ccc(S(=O)(=O)N(C)C[C@@H]2Oc3ccc(NC(=O)C4CCCCC4)cc3CC(=O)N([C@@H](C)CO)C[C@H]2C)cc1`: the inhibition was -6.23%.

As to `CCCNC(=O)N(C)C[C@H]1Oc2ncc(-c3cccc(C#N)c3)cc2C(=O)N([C@@H](C)CO)C[C@H]1C`, the inhibition was -7.82%.

On to `COc1cccc(S(=O)(=O)N(C)C[C@@H]2Oc3ncc(-c4cccc(C(=O)N(C)C)c4)cc3C(=O)N([C@H](C)CO)C[C@@H]2C)c1`, for which the inhibition was 5.93%.

Regarding `CC(C)CC#Cc1ccc2c(c1)O[C@@H](CN(C)C(=O)c1ccccc1F)[C@H](C)CN([C@H](C)CO)S2(=O)=O`, the inhibition was -7.41%.

For `C[C@@H]1CN([C@@H](C)CO)C(=O)c2cc(C#CC3CCCCC3)cnc2O[C@H]1CN(C)C(=O)Cc1ccccn1`, the inhibition is -1.35%.

As to `COc1ccccc1S(=O)(=O)N(C)C[C@@H]1Oc2cc(C#CCC3CCCC3)ccc2S(=O)(=O)N([C@H](C)CO)C[C@H]1C`, the inhibition was -16.6%.

Take `O=C(C[C@H]1CC[C@H](NC(=O)Nc2ccc(C(F)(F)F)cc2)[C@H](CO)O1)NCCN1CCCC1`: the inhibition was -1.99%.

Regarding `O=C(C[C@H]1C[C@H]2c3cc(NC(=O)Nc4ccc(F)cc4)ccc3O[C@H]2[C@@H](CO)O1)NCC1CC1`, the inhibition is 2.39%.

With `COC(=O)C[C@@H]1C[C@H]2c3cc(NC(=O)CN(C)C)ccc3O[C@H]2[C@H](CO)O1`, the inhibition is 6.16%.

Take `O=C(C[C@H]1C[C@@H]2c3cc(NC(=O)c4cccnc4)ccc3O[C@@H]2[C@@H](CO)O1)NCc1ccccc1F`: the inhibition was -0.738%.

Consider `COc1ccccc1NC(=O)N[C@H]1CC[C@@H](CC(=O)NCc2ccc(Cl)c(Cl)c2)O[C@H]1CO`, for which the inhibition was -9.36%.

Take `COc1ccc(NC(=O)Nc2ccc3c(c2)[C@H]2C[C@H](CC(=O)NC4CCCC4)O[C@H](CO)[C@H]2O3)cc1`: the inhibition is -1.24%.

Consider `C[C@H](CO)N1C[C@H](C)[C@H](CN(C)Cc2cccnc2)Oc2ncc(C3=CCCC3)cc2C1=O`, for which the inhibition was 1.28%.

For the molecule `CCCC#Cc1cnc2c(c1)C(=O)N([C@@H](C)CO)C[C@@H](C)[C@@H](CN(C)Cc1ccccc1F)O2`, the inhibition was 4.92%.

In the case of `CC(C)NC(=O)N(C)C[C@H]1Oc2cc(C#Cc3ccccn3)ccc2S(=O)(=O)N([C@H](C)CO)C[C@@H]1C`, the inhibition was 4.46%.

For `C[C@H]1CN([C@@H](C)CO)C(=O)c2cccc(NC(=O)Nc3ccc(C(F)(F)F)cc3)c2O[C@H]1CN(C)CC1CCCCC1`, the inhibition was 1.34%.

Consider `CC(C)NC(=O)N(C)C[C@@H]1Oc2ncc(C#Cc3ccncc3)cc2C(=O)N([C@@H](C)CO)C[C@@H]1C`, for which the inhibition was 4.8%.

`C[C@H]1CN([C@@H](C)CO)C(=O)c2cc(C3=CCCCC3)cnc2O[C@H]1CN(C)Cc1ccncc1`: the inhibition is 3.39%.

As for `Cc1[nH]c(/C=C2\C(=O)Nc3ccc(S(=O)(=O)Cc4c(Cl)cccc4Cl)cc32)c(C)c1C(=O)N1CCC[C@@H]1CN1CCCC1`, the inhibition is 67.1% (active).

For `C[C@H](CO)N1C[C@H](C)[C@@H](CN(C)Cc2ccc(C(F)(F)F)cc2)Oc2ccc(NC(=O)Cn3cnnn3)cc2CC1=O`, the inhibition is -8%.

For the molecule `CC(=O)N(C)C[C@@H]1Oc2ncc(-c3ccccc3F)cc2C(=O)N([C@H](C)CO)C[C@@H]1C`, the inhibition was -4.17%.

As to `CC(C)CC#Cc1cnc2c(c1)C(=O)N([C@@H](C)CO)C[C@@H](C)[C@@H](CN(C)C(=O)c1cccnc1)O2`, the inhibition is -0.174%.

With `C[C@@H]1CN([C@H](C)CO)C(=O)c2cc(NS(=O)(=O)c3cn(C)cn3)ccc2O[C@@H](C)CCCCO[C@@H]1CN(C)C(=O)CCC(F)(F)F`, the inhibition is -0.203%.

With `C[C@@H]1CN([C@H](C)CO)C(=O)Cc2cc(NC(=O)Nc3cccc4ccccc34)ccc2O[C@H]1CN(C)C(=O)Nc1ccc2c(c1)OCO2`, the inhibition was -7.81%.

In the case of `C[C@@H]1CN([C@@H](C)CO)S(=O)(=O)c2ccc(Br)cc2O[C@H]1CN(C)S(=O)(=O)c1ccccc1`, the inhibition was 0.606%.

Consider `CN(C)CC(=O)Nc1ccc2c(c1)[C@H]1C[C@@H](CC(=O)NCc3ccc(-c4ccccc4)cc3)O[C@H](CO)[C@H]1O2`, for which the inhibition is 3.66%.

For the origin of these results see PubChem BioAssay AID624260 (Broad Institute, 2012).
